Data: ChEMBL document CHEMBL3988442, “University of Dundee, Small-Polar-MMV Screening Library” (2021)
Screen size: about 48,000 compounds; about 13,000 (27%) showed an effect of 50% or more. The list shows a part of the results.

What follows are compounds tested on Wolbachia pipientis (assay: Anti-Wolbachia Cell-Based Screen). Settings: 5 µM.
Assay type: functional
Set-up: scale not given: in the data most compounds retested in dose-response had high values

Compound | Percent Effect [%]
CS(=O)(=O)C1=C(O)C(=O)N(c2ccccc2)C1c1ccccc1 (centres undefined) | 110.5
CC(C)c1nc(C2CCCN(c3ncccn3)C2)no1 (centres undefined) | 10.51
CC(NS(=O)(=O)CCCC#N)c1cccc(-n2cccn2)c1 (centres undefined) | -70.87
Cn1cc(CN2CCC3(CCCN(Cc4ccccn4)C3)CC2)cn1 | -1.039
Cc1cc2ccccc2n1CCC(=O)N1CCCC1Cn1cccn1 (centres undefined) | -4.808
COc1cc(C(=O)N2CCC3(CC2)Nc2ccccc2NC3=O)ccn1 | 31.29
CC(C)NC(=O)C1CCN(Cn2ccc(-c3ccc(F)cc3)n2)CC1 | 3.574
COc1ccccc1CC1CCCN(CCN2CCOC2=O)C1 (centres undefined) | -15.91
O=C(NC[C@H]1CC[C@H](c2ccnc3ncnn32)CC1)c1ccccn1 | 132.7
Cc1csc(C(C#N)C(=O)NCc2cccnc2)n1 (centres undefined) | -20.56
Cc1ccccc1OC1CN(Cc2c(C)nc3ccccn23)C1 | -115.8
OCc1cn([C@@H]2c3ccccc3C3(CCNCC3)[C@H]2O)nn1 | -1.268
CCCOCC(=O)N1CCc2nc(NC)nc(C(=O)N3CCCC3)c2C1 | 106.3
Cn1ccnc1COc1ccc(CSc2nnnn2C)cc1 | 6.685
CCOC(C)c1nc(Cn2cc(-n3cccc3)cn2)cs1 (centres undefined) | -7.68
CO[C@H]1CCN(C(=O)Cc2ccc(F)cc2)[C@H]1Cc1ccncc1 | 101.6
COC1CC2(CCN(Cc3nccn3C)CC2)C1.O=C(O)C(F)(F)F | 5.077
Fc1ccc(CN2CCO[C@H]3[C@H](OCC4CCCC4)CC[C@@H]32)cc1.O=C(O)C(F)(F)F | 109
CS(=O)(=O)CC(=O)N1C[C@@H]2CN(Cc3ccoc3)CCO[C@@H]2C1 | -2.254
CC(C)N(C)CC(=O)Nc1ccc(-n2ccc(C(N)=O)n2)cc1 | -7.566
COCCN1CCCC12CCN(Cc1cncn1C)CC2.O=C(O)C(F)(F)F.O=C(O)C(F)(F)F | -4.301
COc1ccsc1C(=O)Nc1cc(Cl)c(=O)n(C)c1 | -0.9546

Compound | Percent Effect [%]
Cc1ccccc1NC(=O)Nc1cc(N2CCCC2)ncn1 | -4.653
Cc1ncc2c(n1)CN(Cc1nc3ccccc3o1)CC2 | 10.13
COc1cccc(N2CCN(Cc3cccc(CCN)c3)CC2=O)c1 | 112.7
COC(=O)c1ccc(CNC(=O)Nc2ccc(=O)n(C)c2)cc1 | 12.29
COc1ccc2c(c1)CCCC2CC(=O)NCC(=O)O (centres undefined) | -14.49
Cc1c(C2CCCN(C(=O)c3ccn(C)n3)C2)n2c(nc1=O)CCC2 (centres undefined) | 88.69
Cc1noc(CCNC(=O)c2ccc(N(C)C)c(F)c2)n1 | -15.61
CCCc1noc(C(C)N2CC(n3cccn3)C2)n1 (centres undefined) | 2.136
COc1cccc(CNC(CN2CCN(C)CC2)c2ccccc2)c1 (centres undefined) | -4.654
CN(CCCNC(=O)c1cccc(OCC(N)=O)c1)CC(F)(F)F | 0.5585
Cc1cc(NC(=O)Cc2ccc3c(c2)OCO3)n(C)n1 | 120.5
Cc1noc(C(C)C)c1C(=O)N1CCCN(Cc2cscn2)CC1 | 0.5158
CNC(=O)[C@@H]1C[C@@H](N)CN1Cc1ccc2cccc(OC)c2n1 | -0.1513
COc1ccc(CN2CCC(c3cc(O)nc(C)n3)C2)c(F)c1 (centres undefined) | 113.4
CC(C)(O)c1cc(CC2(NCC3CCCCC3)COC2)no1 | -2.979
c1cc2c(c(-c3cc(N4CCOCC4)ncn3)c1)CCNC2 | 6.934
COc1ccc(Cl)cc1NCCC(=O)NCCNc1cnccn1 | 93.92
CCn1nnnc1-c1cccc(NC(N)=O)c1 | 11.47
O=C([C@H]1COC[C@H]2CN(CC3CC3)C[C@H]21)N1CCOCC1 | 21.74
Cc1cccc(NC(=O)Cc2cnc3n(C)c(=O)[nH]c(=O)n23)c1 | 101.4
CC(C)c1nc(CN2CCCN(Cc3nnc(C4CC4)o3)CC2)no1 | 0.1522
O=C(CCCN1CCCCC1)N1CCN(C(=O)c2ccc[nH]2)CC1 | 1.236
